Results on eight compounds are retold here after PubChem BioAssay.

Activity calls are given as the source filed them. Unless noted, no rule for the calls is given here.

The subject of experiment [1] is Wnt5a (protein binding on small-molecule microarray). Kind of experiment: Wnt5a binders on small-molecule microarray, primary screen, biophysical, 635/667 nm fluorescence (AID 1142).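 Also: fluorescence read at 667 nm with signal to noise per printed feature.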 The following applies: 635 nm fluorescence, higher = more signal.
The nature of experiment [2]: cell viability in Huh7 cells, primary screen, cytotoxicity control for HCV replication inhibitor project, CellTiter-Glo luminescence, basal, 48 h (AID 1143).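 Also: Huh7 hepatoma cells carrying a hepatitis C replication reporter with no stimulus; test concentration not given here.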 The conditions noted are these: Huh7 HCV replicon, higher = more signal, called active from +8 up or from −8 down.
Experiment [3] is described as follows: P. aeruginosa biofilm formation inhibitors, primary screen, PAO1 strain, BacTiter-Glo luminescence, LB-PBS (AID 1144). The conditions noted are these: 12 h, higher = more signal.
A short description of experiment [4]: CREB reporter modulators without forskolin, primary screen, cell-based, PC12, CRE-LacZ reporter, unstimulated (AID 1145). The conditions noted are these: no forskolin, luminescence, 4.5 h, higher = more signal, called active from +8 up or from −8 down.
Experiment [5] is described as follows: CREB reporter modulators under forskolin, primary screen, cell-based, PC12, CRE-LacZ reporter, forskolin-stimulated (AID 1146).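 Also: PC12 cells with 6xCRE LacZ reporter stimulated by forskolin 10 µM; beta-galactosidase reporter signal reflecting CREB driven transcription.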 The following applies: luminescence, 4.5 h, higher = more signal, called active from +8 up or from −8 down.
Experiment [6] addresses Streptavidin (Streptomyces avidinii) (UniProt P22629). As to the kind of experiment: streptavidin binders on small-molecule microarray, primary screen, artefact control for SMM compound annotation, biophysical, 635/667 nm fluorescence (AID 1147).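 Also: signal reflects streptavidin binding to arrayed compounds as a control protein.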 The following applies: streptavidin binding, higher = more signal.
The nature of experiment [7]: small-molecule binders of probe aInhba, primary screen, biochemical, small-molecule microarray, 635/667 nm fluorescence (AID 1148).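 Also: score merges 667nm spot fluorescence with signal-to-noise for antibody binding to printed compounds.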 The following applies: higher = more signal.
The target in experiment [8] is Torsin-1A (Homo sapiens) (UniProt O14656). Kind of experiment: torsin A binders from cell lysate, primary screen, small-molecule microarray, wild-type, 635/667 nm (AID 1149). The following applies: COS7 hTOR1A-WT lysate, 635 nm fluorescence, higher = more signal.
Chain of Torsin-1A (Homo sapiens) (O14656 whole entry, looked up): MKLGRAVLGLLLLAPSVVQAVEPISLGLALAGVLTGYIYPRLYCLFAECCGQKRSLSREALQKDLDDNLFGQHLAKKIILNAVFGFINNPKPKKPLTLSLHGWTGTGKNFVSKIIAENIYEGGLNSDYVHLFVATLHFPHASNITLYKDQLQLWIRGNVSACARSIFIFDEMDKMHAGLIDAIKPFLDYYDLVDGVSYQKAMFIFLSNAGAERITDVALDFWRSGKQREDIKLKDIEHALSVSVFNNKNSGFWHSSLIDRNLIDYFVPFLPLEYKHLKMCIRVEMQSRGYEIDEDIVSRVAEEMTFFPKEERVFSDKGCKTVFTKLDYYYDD
For experiment [9] the target is unchanged. Kind of experiment: small-molecule binders of mutant TOR1A in lysate, primary screen, cell lysate, small-molecule microarray, COS7 lysate, 635/667 nm fluorescence (AID 1150).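 Also: score pools 667 nm emission and signal to noise measuring lysate protein binding.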 The following applies: COS7 hTOR1A mutant lysate, 635 nm fluorescence, higher = more signal.
The subject of experiment [10] is Sonic hedgehog protein (Shh). Kind of experiment: small-molecule binders of Shh protein, primary screen, biochemical, small-molecule microarray, 635/667 nm fluorescence (AID 1151).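 Also: Shh protein binding to compounds spotted on small-molecule microarray slides; score combines spot fluorescence intensity with signal-to-noise across triplicate slides.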 The conditions noted are these: small-molecule microarray binding, 635 nm fluorescence; higher = more signal.
A short description of experiment [11]: E. coli DRC41 culture turbidity changes, primary screen, E. coli filamentation inducer project, strain DRC41, OD650, 48 h (AID 1152).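 Also: E. coli MC1000 strain DRC41 lacking acrAB efflux pump and sulA.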 The following applies: E. coli DRC41 (acrAB sulA), higher = more signal, called active from +8 up or from −8 down.
Experiment [12] is described as follows: small-molecule binders of probe aLefty1, primary screen, biochemical, small-molecule microarray, 635/667 nm fluorescence (AID 1153).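 Also: score merges spot fluorescence with signal-to-noise ratio from the scanned slide images.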 The following applies: higher = more signal.
Experiment [13] can be described thus: PSAC antagonists in infected red cells, primary screen, cell-based, P. falciparum Indochina, OD700, 1 h (AID 1154). The following applies: P. falciparum Indochina infected RBC osmotic lysis, higher = more signal, called active from +8 up or from −8 down.
Experiment [14] is described as follows: PSAC antagonists in infected red cells, primary screen, cell-based, P. falciparum Indochina, OD700, 2 h (AID 1155).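 Also: lysis reports solute entry through the parasite surface anion channel PSAC; channel blockers reduce lysis of infected cells.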 The conditions noted are these: P. falciparum Indochina infected erythrocytes, osmotic lysis OD700; higher = more signal, called active from +8 up or from −8 down.
Experiment [15] can be described thus: osmotic lysis modulators in infected erythrocytes, primary screen, PSAC antagonist project, cell-based, P. falciparum Indochina, OD700, 3 h (AID 1156). The conditions noted are these: higher = more signal, called active from +8 up or from −8 down.
Experiment [16] can be described thus: PSAC antagonists in infected red cells, primary screen, cell-based, P. falciparum Indochina, OD700, 18 h (AID 1157). The conditions noted are these: P. falciparum Indochina infected erythrocytes, osmotic lysis OD700, 18 h; higher = more signal, called active from +8 up or from −8 down.
Experiment [17] is described as follows: modulators of S6 phosphorylation in cells, primary screen, cell-based, A549, cytoblot, luminescence, serum-stimulated (AID 1158).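 Also: serum-stimulated A549 lung adenocarcinoma cells; signal is phosphorylated S6 detected by cytoblot immunostaining with HRP secondary.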 The following applies: A549 phospho-S6 cytoblot, 5 h, higher = more signal.
Experiment [18] deals with NADPH oxidase 2 (Homo sapiens) (UniProt P04839). As to the kind of experiment: NOX2-dependent H2O2 signal modulators, primary screen, NOX inhibitor project, cell-based, HEK293-NOX2, PMA-stimulated, Amplex Red fluorescence (AID 1159). Also: test concentration not given here. The conditions noted are these: 45 min, higher = more signal, called active from +8 up or from −8 down.
Chain of NADPH oxidase 2 (Homo sapiens) (P04839 whole entry, looked up): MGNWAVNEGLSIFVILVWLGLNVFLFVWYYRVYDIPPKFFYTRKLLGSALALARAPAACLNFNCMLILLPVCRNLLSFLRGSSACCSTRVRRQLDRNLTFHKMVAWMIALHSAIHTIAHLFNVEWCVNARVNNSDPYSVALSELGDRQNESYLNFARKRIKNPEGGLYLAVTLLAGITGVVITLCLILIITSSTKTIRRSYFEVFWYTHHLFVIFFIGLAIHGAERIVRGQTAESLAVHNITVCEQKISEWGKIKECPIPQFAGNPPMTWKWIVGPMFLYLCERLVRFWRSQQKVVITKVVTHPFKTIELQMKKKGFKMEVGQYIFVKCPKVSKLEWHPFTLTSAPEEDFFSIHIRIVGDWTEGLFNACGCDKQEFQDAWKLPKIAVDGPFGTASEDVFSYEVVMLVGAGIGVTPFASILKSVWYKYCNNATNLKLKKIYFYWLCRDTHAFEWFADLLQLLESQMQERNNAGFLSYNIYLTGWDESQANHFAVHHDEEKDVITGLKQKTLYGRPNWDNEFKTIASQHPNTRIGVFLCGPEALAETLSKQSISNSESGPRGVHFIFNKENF
Experiment [19] deals with NADPH oxidase 4 (Homo sapiens) (UniProt Q9NPH5). As to the kind of experiment: NOX4-dependent H2O2 signal modulators, primary screen, NOX inhibitor project, cell-based, HEK293-NOX4, tetracycline-induced, Amplex Red fluorescence (AID 1160). The conditions noted are these: 45 min, higher = more signal, called active from +8 up or from −8 down.
Chain of NADPH oxidase 4 (Homo sapiens) (Q9NPH5 whole entry, looked up): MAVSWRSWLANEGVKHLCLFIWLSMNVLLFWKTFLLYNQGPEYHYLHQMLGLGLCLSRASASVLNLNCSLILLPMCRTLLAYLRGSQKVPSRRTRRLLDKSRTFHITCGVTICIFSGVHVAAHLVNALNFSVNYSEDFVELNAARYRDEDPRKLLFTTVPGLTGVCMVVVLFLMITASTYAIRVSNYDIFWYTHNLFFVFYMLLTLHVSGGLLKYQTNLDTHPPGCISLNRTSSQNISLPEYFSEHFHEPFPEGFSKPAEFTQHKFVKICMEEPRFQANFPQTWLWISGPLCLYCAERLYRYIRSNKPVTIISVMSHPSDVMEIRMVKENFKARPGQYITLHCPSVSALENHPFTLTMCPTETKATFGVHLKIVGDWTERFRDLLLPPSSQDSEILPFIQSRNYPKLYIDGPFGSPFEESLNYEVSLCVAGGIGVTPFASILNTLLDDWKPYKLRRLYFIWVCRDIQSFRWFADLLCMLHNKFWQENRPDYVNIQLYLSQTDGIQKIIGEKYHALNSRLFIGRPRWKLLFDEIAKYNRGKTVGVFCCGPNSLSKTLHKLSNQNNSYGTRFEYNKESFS
Experiment [20] concerns the target NADPH oxidase 5 (Homo sapiens) (UniProt Q96PH1). As to the kind of experiment: NOX5-dependent H2O2 signal modulators, primary screen, NOX inhibitor project, cell-based, HEK293-NOX5, Amplex Red fluorescence (AID 1161). The conditions noted are these: HEK293-NOX5, ionomycin, 45 min, higher = more signal.

Chain of NADPH oxidase 5 (Homo sapiens) (Q96PH1 whole entry, looked up): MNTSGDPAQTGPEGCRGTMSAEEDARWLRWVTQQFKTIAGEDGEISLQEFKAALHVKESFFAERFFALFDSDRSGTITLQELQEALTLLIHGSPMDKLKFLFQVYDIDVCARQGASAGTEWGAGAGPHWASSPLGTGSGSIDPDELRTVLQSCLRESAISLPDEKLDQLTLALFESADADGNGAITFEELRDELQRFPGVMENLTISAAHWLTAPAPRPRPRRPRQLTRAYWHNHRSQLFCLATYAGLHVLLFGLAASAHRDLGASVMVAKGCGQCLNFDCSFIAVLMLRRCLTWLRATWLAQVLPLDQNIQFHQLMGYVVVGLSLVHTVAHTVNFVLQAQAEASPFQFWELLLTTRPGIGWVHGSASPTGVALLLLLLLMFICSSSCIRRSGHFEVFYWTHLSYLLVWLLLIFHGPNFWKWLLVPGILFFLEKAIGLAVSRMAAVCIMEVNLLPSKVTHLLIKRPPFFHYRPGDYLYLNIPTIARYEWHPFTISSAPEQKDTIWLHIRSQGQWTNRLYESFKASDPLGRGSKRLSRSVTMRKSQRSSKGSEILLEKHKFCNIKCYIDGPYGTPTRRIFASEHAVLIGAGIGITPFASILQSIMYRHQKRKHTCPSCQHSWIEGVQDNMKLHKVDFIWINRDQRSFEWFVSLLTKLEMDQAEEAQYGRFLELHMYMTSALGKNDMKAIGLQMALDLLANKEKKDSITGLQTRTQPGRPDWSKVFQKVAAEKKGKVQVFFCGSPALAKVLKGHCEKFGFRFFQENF
Chain of Streptavidin (Streptomyces avidinii) (P22629 whole entry, looked up): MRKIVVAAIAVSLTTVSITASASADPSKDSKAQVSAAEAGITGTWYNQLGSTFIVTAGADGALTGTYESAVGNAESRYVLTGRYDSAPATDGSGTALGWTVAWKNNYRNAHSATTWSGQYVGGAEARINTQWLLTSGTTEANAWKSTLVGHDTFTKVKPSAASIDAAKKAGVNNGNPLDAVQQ

For the compound `COCCCN1C(=O)[C@@]2(c3ccc([N+](=O)[O-])cc3)CC(=O)N(CC34CC5CC(CC(C5)C3)C4)[C@@H]2c2ccc(CO)cc21`, the composite z-score in [1] is -0.15; in experiment [6], 0.135; in [7], -0.138; in experiment [8], -0.323; in [9], -0.0458; in experiment [10], 0.791. This compound also registered a composite z-score in [12] of -0.298. Also, the z-score in experiment [2] was -0.636 (inactive); in experiment [3] it was -0.453 (inactive); in experiment [4], -1.32 (inactive); in experiment [5], -0.556 (inactive); in [11], 0.172 (inactive); in [13], -0.409 (inactive). In addition, the z-score in experiment [14] is 0.28 (inactive); in experiment [15], 1.48 (inactive); in experiment [16] it was 0.0583 (inactive); in experiment [17], 0.261; in experiment [18], 0.307 (inactive); in experiment [19] it was 0.183 (inactive). For the same compound, the z-score in experiment [20] was 0.482.

For `CC(C)C(CO)N1C(=O)[C@@H]2C3C(=O)OCCC/C=C\[C@H]3OC23C=CCN(Cc2ccccc2)C(=O)[C@@H]13` (stereo not given in full), the composite z-score in [1] is 0.0204; in experiment [6], -1.14; in [7] it was 0.0212; in [8] it was 0.662; in [9], 0.825; in [10], 0.855. Moreover, the composite z-score in experiment [12] is -0.0035. The z-score in [2] was -0.294 (inactive); in experiment [3] it was 2.31 (inactive); in experiment [4], 0.601 (inactive); in experiment [5], 0.312 (inactive); in experiment [11], 0.83 (inactive); in experiment [13] it was 1.12 (inactive). Also, the z-score in experiment [14] is 0.405 (inactive); in experiment [15], 1.12 (inactive); in [16], 0.503 (inactive); in experiment [17], 0.186; in experiment [18] it was 1.25 (inactive); in [19], 0.838 (inactive). In [20], this compound had a z-score of 2.26.

Turning to `COc1ccc([Si](C)(C)[C@H]2[C@H](CCO)O[C@@]3(C(=O)N(Cc4cccc(N5C(=O)c6ccccc6Oc6ccccc65)c4)c4ccccc43)[C@@H]2C)cc1`, the composite z-score was 0.0511 in experiment [1]; 0.4 in experiment [6]; -0.05 in [7]; -0.412 in experiment [8]; -0.54 in experiment [9]; 0.734 in experiment [10]. The compound further registered a composite z-score in experiment [12] of 0.119. For the same compound, the z-score in experiment [2] is -6.96 (inactive); in experiment [3], -0.365 (inactive); in experiment [4], 0.716 (inactive); in experiment [5], -1.1 (inactive); in experiment [11] it was 0.253 (inactive); in [13], 2.63 (inactive). The z-score in experiment [14] was 2.78 (inactive); in experiment [15], 0.979 (inactive); in [16], 1.6 (inactive); in [17], 0.87; in experiment [18] it was -1.93 (inactive); in experiment [19], 2.27 (inactive). The z-score in experiment [20] was 1.1.

As for `COC(=O)[C@@]1(Cc2ccc(OC)cc2)[C@H]2c3cc(C(=O)N4CCCC4)n(Cc4ccc(C(F)(F)F)nc4)c3C[C@H]2CN1C(=O)c1ccccc1`, the composite z-score is 0.426 in experiment [1]; -0.012 in [6]; 0.225 in experiment [7]; 0.866 in experiment [8]; 0.52 in experiment [9]; -0.246 in [10]. This compound returned a composite z-score in experiment [12] of -0.0647. Further, the z-score was -2.36 (inactive) in experiment [2]; 0.361 (inactive) in experiment [3]; -0.372 (inactive) in [4]; 0.945 (inactive) in experiment [5]; -2.07 (inactive) in [11]; 6.38 (inactive) in experiment [13]. In addition, the z-score in [14] is 4.52 (inactive); in experiment [15], 0.746 (inactive); in [16], 3.37 (inactive); in experiment [17], -0.249; in experiment [18], 0.101 (inactive); in [19] it was 0.564 (inactive). In experiment [20], this compound displayed a z-score of 0.63.

With `O=C1[C@H]2C=C(I)[C@H](C[C@@H]2c2ccccc2)[C@@]12CO2`, the composite z-score is -0.303 in [1]; -0.144 in experiment [6]; -0.0762 in experiment [7]; -0.114 in experiment [8]; -0.153 in [9]; 0.147 in experiment [10]. Besides, the composite z-score in experiment [12] is -0.15. The z-score in [2] is -0.496 (inactive); in experiment [3], 0.686 (inactive); in experiment [4] it was 0.849 (inactive); in experiment [5], 1.31 (inactive); in [11], -1.76 (inactive); in [13] it was 0.613 (inactive). In addition, the z-score in experiment [14] is 0.0069 (inactive); in experiment [15], 0.402 (inactive); in experiment [16], -0.0396 (inactive); in experiment [17], -0.164; in [18], -0.66 (inactive); in [19] it was 0.265 (inactive). This compound gave a z-score in experiment [20] of -0.666.

In the case of `[N-]=[N+]=Nc1ccccc1C[C@@]1(C(=O)NCc2ccccc2)N=C(c2ccc(OCCCO)cc2)O[C@@H]1c1ccccc1N=[N+]=[N-]`, the composite z-score was 0.897 in experiment [1]; 0.905 in [6]; 0.767 in experiment [7]; 0.123 in experiment [8]; 0.388 in experiment [9]; 0.473 in experiment [10]. For the same compound, the composite z-score in experiment [12] turned out to be 0.399. Also, the z-score in [2] is -5.79 (inactive); in experiment [3], -0.424 (inactive); in experiment [4] it was 0.596 (inactive); in [5], -2.3 (inactive); in [11], 0.0484 (inactive); in experiment [13], 31.4 (active). The z-score in experiment [14] is 24.3 (active); in [15] it was 2.08 (inactive); in [16], 0.984 (inactive); in experiment [17], 1.38; in experiment [18], -4.79 (inactive); in [19], -2.16 (inactive). Besides, the z-score in experiment [20] is -1.67.

As to `CN1C(=O)C2C(C1=O)C1C=C(CCCO)C2C(C2CC2)N1Cc1cccc(OC(F)(F)F)c1` (stereo not given), the composite z-score in experiment [1] is -0.317; in [6], 0.851; in experiment [7], -0.101; in [8], 1.03; in [9] it was 1.76; in experiment [10], -0.525. The composite z-score in experiment [12] was -0.295. Also, the z-score in experiment [2] was -0.591 (inactive); in experiment [3], 0.55 (inactive); in [4], -0.348 (inactive); in [5] it was 1.3 (inactive); in experiment [11] it was -0.771 (inactive); in experiment [13] it was 1.34 (inactive). Besides, the z-score in [14] is 0.505 (inactive); in experiment [15], 0.627 (inactive); in experiment [16], 0.402 (inactive); in [17], -0.546; in [18], 0.561 (inactive); in experiment [19], 0.568 (inactive). In [20], this compound had a z-score of 1.2.

`COc1ccc(C#Cc2ccc3c(c2)[C@]2(C(=O)N3)[C@H](C(=O)O)[C@H]3C(=O)O[C@H](c4ccccc4)[C@H](c4ccccc4)N3[C@@H]2c2ccccc2OCCO)cc1`: the composite z-score in experiment [1] is 0.119; in experiment [6] it was 0.904; in experiment [7] it was -0.413; in experiment [8] it was 0.65; in experiment [9], 0.643; in experiment [10], 1.63. For the same compound, the composite z-score in experiment [12] is -0.707. Moreover, the z-score was -5.87 (inactive) in experiment [2]; -1.75 (inactive) in [3]; 1.43 (inactive) in experiment [4]; 4.81 (inactive) in [5]; 0.987 (inactive) in experiment [11]; -0.357 (inactive) in [13]. The z-score is -0.566 (inactive) in experiment [14]; -10.3 (active) in experiment [15]; -2.29 (inactive) in [16]; 1.56 in experiment [17]; 2.09 (inactive) in [18]; -0.415 (inactive) in experiment [19]. The same compound had a z-score in experiment [20] of -2.32.
